Test results reported in PubChem BioAssay (Tox21).
“And” between values parts separate entries of the source, which are not always exact repeats. Equal entries are not always repeated. Inconclusive results are not listed. A call without a number means that no potency is given here. The source made the active and inactive calls. Unless noted, calls follow the shape of the full dose curve.

Assays:
[1] = Nuclear factor erythroid 2-related factor 2/antioxidant responsive element (Nrf2/ARE) small molecule agonists: qHTS cell viability counter screen in human keratinocytes (AID 1919968; active = well fitted curve in the direction sought with a large enough effect in the repeat runs; an effect the other way counts as inactive or inconclusive; also: nearly all actives have a fitted effect of over 55% in size)
In short: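 Viability counter-screen: KeratinoSens reporter cells, DMSO-delivered compounds, 23 h at 37 C, CellTiter-Fluor fluorescence.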

[2] = Nuclear factor erythroid 2-related factor 2/antioxidant responsive element (Nrf2/ARE) small molecule agonists: luciferase reporter gene qHTS assay in human keratinocytes (AID 1919969); also: nearly all actives have a fitted effect of over 35% in size; also: potency is read from the fitted curve at half-maximal effect
[3] = target: Gonadotropin-releasing hormone receptor (Homo sapiens) (UniProt P30968); test: Human gonadotropin-releasing hormone receptor (GnRHR) small molecule agonists, calcium flux assay in GnRHR-HEK293 cells (AID 1920063); also: nearly all actives have a fitted effect of over 35% in size
In short: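 Tox21-format agonist screen using human GnRHR-expressing HEK293 cells and a fluorescent calcium dye; kinetic 3-min fluorescence reading after compound addition, 15-point concentration series run in triplicate.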

[4] = target: KiSS-1 receptor (Homo sapiens) (UniProt Q969F8); test: Human kisspeptin (KISS1R) small molecule agonists, calcium flux assay in KISS1R-HEK293 cells (AID 1920064; active = well fitted curve in the direction sought with a large enough effect in the repeat runs; an effect the other way counts as inactive or inconclusive)
In short: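 Intracellular calcium mobilization in KISS1R-HEK293 cells was recorded by fluorescence (Ex/Em 480/540) for 3 min following compound addition to cells pre-loaded 1 h with calcium dye.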

[5] = G protein-coupled receptor (GPCR) small molecule agonists, calcium flux assay: HEK293 wild type cell line counter screen (AID 1920065)
In short: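 In this agonist-mode screen, ATP is the positive control and DMSO the vehicle. Cells grow 18 h before a 1 h dye incubation at 37 C; signal is taken at Ex/Em 480/540 over 3 min.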

[6] = p53 small molecule agonists, cell-based qHTS assay with human liver microsomes (AID 1963577);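 also: p53 response element beta-lactamase reporter cells with liver microsomes plus NADPH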
In short: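 In this qHTS, p53 response-element beta-lactamase cells receive test compound together with a microsome/NADPH activating system (0.5 mg/mL final each) and are incubated 16 h at 37 C before LiveBLAzer fluorescence detection.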

[7] = p53 small molecule agonists, cell-based qHTS assay with rat liver microsomes (AID 1963578)
In short: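 Agonist mode in p53RE-bla reporter cells, with compounds co-incubated 16 h at 37 C alongside 0.5 mg/mL rat liver microsomes and 0.5 mg/mL NADPH (final), followed by a 2 h LiveBLAzer detection step.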

[8] = p53 small molecule agonists, cell-based qHTS assay with human liver microsomes: qHTS cell viability counter screen (AID 1963579); also: nearly all actives have a fitted effect of over 45% in size
In short: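 Metabolically activated exposure: compounds, human liver microsomes and NADPH (0.5 mg/mL final apiece) were added to p53RE-bla cells seeded 5 h earlier, left 16 h at 37 C, and then assessed for viability by CellTiter-Glo luminescence.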

[9] = p53 small molecule agonists, cell-based qHTS assay with rat liver microsomes: qHTS cell viability counter screen (AID 1963580); also: nearly all actives have a fitted effect of over 45% in size
In short: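 Viability is assessed in parallel with the p53 reporter read: HCT-116 p53RE-bla cells receive compounds plus rat microsomes and NADPH (0.5 mg/mL final apiece), incubate 16 h at 37 C, and then CellTiter-Glo luminescence is recorded.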

[10] = p53 small molecule agonists, cell-based qHTS assay: qHTS cell viability counter screen (AID 1963581); also: nearly all actives have a fitted effect of over 45% in size
In short: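 Compounds are pinned onto HCT-116 p53RE-bla cells and left 16 h at 37 C. Following the reporter FRET read, ATP is quantified by CellTiter-Glo luminescence after 30 min at room temperature.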

[11] = p53 small molecule agonists, cell-based qHTS assay (AID 1963582; active = well fitted activation curve with a large enough effect in the signal ratio in the repeat runs, not every such curve was filed as active; the % refers to the signal ratio)
In short: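 Agonist activity was scored from beta-lactamase FRET fluorescence in p53RE-bla cells treated 16 h at 37 C with compounds in DMSO, substrate incubation being 2 h at room temperature.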

[12] = target: 5-hydroxytryptamine receptor 2A (Homo sapiens) (UniProt P28223); test: 5-hydroxytryptamine receptor 2A (HTR2A) small molecule antagonists, cell-based qHTS assay (AID 1963586); also: nearly all actives have a fitted effect of over 45% in size
In short: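 Antagonist-mode intracellular calcium assay: DOI (4 nM) added after 5 min compound pre-incubation at room temperature to dye-loaded HTR2A-CHO cells. Fluorescence followed for 3 min, sampled every second.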

[13] = target: 5-hydroxytryptamine receptor 2A (Homo sapiens) (UniProt P28223); test: 5-hydroxytryptamine receptor 2A (HTR2A) small molecule agonists, cell-based qHTS assay (AID 1963587); also: nearly all actives have a fitted effect of over 30% in size
In short: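 CHO cells stably expressing human HTR2A, plated 18 h, loaded with calcium dye 1 h at 37 C. Agonist mode: compounds added and intracellular calcium fluorescence recorded kinetically for 2 min at 1 sec intervals.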

[14] = target: Muscarinic acetylcholine receptor M1 (Homo sapiens) (UniProt P11229); test: Cholinergic receptor muscarinic 1 (CHRM1) small molecule antagonists, cell-based qHTS assay (AID 1963588); also: nearly all actives have a fitted effect of over 40% in size
In short: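 CHRM1-CHO calcium-flux assay, antagonist mode. Cells were seeded 18 h, dye-loaded 1 h at 37 C and given compound for 5 min at RT, then acetylcholine was added at 50nM. FDSS fluorescence was read 3 min; 15 concentrations, three runs.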

[15] = target: Muscarinic acetylcholine receptor M1 (Homo sapiens) (UniProt P11229); test: Cholinergic receptor muscarinic 1 (CHRM1) small molecule agonists, cell-based qHTS assay (AID 1963589); also: nearly all actives have a fitted effect of over 35% in size
In short: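 Stable CHRM1-CHO cells (human receptor) were incubated 18 h, dye-loaded for 1 h at 37 C and exposed to test compounds for agonist activity, with calcium-dependent fluorescence followed kinetically.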

[16] = cAMP Responsive Elements (CRE) small molecule agonists, cell-based qHTS assay (AID 1963590)
In short: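 FRET-based beta-lactamase readout (LiveBLAzer B/G, 2 h RT) quantified CRE activation in HEK 293T CRE-bla cells after 3 h treatment with DMSO-dissolved compounds.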

[17] = cAMP Responsive Elements (CRE) small molecule antagonists, cell-based qHTS assay (AID 1963591; active = well fitted inhibition curve with a large enough effect in the signal ratio in the repeat runs, not every such curve was filed as active; the % refers to the signal ratio)
In short: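 qHTS in CRE-bla HEK 293T cells: compound in DMSO, then 0.25 uM NKH477 (final), 3 h at 37 °C/5% CO2; beta-lactamase FRET read-out after 2 h substrate incubation.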

[18] = target: Beta-2 adrenergic receptor (Homo sapiens) (UniProt P07550); test: Adrenergic beta2 receptor (ADRB2) small molecule antagonists, cell-based qHTS assay (AID 1963592); also: series mostly up to about 92 µM; nearly all actives have a fitted effect of over 50% in size
In short: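 Cells (CHO, stable ADRB2 overexpression) incubated 18-20hr at 37C; compounds added from DMSO; agonist mix (1nM isoproterenol, 100uM IBMX, 25uM Ro-20-1724) added; 0.5hr RT; d2-cAMP and anti-cAMP-cryptate added; 1hr RT; 665/615 nm read.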

[19] = target: D(2) dopamine receptor (Homo sapiens) (UniProt P14416); test: Dopamine D2 receptor (DRD2) small molecule antagonists, cell-based qHTS assay (AID 1963595; active = well fitted inhibition curve with a large enough effect in the signal ratio in the repeat runs, with a control signal flat; the % refers to the signal ratio)
In short: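 In this cell-based antagonist screen, compounds act for 10 min at room temperature before a 30 min challenge with 12 nM quinpirole and 200 nM NKH477. cAMP is quantified by HTRF competition in DRD2-HEK293 cells containing 0.1 mM Ro20-1724.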

[20] = target: D(2) dopamine receptor (Homo sapiens) (UniProt P14416); test: Dopamine D2 receptor (DRD2) small molecule agonists, cell-based qHTS assay (AID 1963594); also: nearly all actives have a fitted effect of over 35% in size
In short: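 HEK293 cells stably expressing human DRD2, pre-treated with PDE inhibitor Ro20-1724 (0.1 mM final) and compound 10 min at room temperature, then stimulated with NKH477 (200nM […]) for 30 min. cAMP read by HTRF (665/620 nm).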

Chain of KiSS-1 receptor (Homo sapiens) (Q969F8 whole entry, looked up): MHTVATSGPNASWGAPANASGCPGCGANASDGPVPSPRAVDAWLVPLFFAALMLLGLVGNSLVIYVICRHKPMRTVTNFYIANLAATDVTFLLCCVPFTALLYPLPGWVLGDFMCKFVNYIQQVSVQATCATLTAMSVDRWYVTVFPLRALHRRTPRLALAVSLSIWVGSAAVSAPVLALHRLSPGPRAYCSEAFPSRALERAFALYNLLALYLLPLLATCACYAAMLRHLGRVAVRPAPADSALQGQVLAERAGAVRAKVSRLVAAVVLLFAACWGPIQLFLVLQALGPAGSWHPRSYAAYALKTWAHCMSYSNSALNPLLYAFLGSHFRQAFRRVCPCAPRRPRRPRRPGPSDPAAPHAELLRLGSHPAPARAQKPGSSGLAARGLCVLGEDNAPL
Chain of Beta-2 adrenergic receptor (Homo sapiens) (P07550 whole entry, looked up): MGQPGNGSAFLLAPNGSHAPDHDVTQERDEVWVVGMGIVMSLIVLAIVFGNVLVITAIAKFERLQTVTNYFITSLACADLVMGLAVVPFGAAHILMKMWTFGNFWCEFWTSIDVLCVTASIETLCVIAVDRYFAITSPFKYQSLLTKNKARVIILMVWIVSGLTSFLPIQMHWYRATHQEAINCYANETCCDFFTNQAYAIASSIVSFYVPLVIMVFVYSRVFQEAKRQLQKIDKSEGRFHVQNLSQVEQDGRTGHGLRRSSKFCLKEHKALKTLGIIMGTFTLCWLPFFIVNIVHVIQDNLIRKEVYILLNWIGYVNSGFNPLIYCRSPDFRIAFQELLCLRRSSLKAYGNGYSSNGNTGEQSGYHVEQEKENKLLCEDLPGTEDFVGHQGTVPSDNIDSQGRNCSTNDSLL
Chain of 5-hydroxytryptamine receptor 2A (Homo sapiens) (P28223 whole entry, looked up): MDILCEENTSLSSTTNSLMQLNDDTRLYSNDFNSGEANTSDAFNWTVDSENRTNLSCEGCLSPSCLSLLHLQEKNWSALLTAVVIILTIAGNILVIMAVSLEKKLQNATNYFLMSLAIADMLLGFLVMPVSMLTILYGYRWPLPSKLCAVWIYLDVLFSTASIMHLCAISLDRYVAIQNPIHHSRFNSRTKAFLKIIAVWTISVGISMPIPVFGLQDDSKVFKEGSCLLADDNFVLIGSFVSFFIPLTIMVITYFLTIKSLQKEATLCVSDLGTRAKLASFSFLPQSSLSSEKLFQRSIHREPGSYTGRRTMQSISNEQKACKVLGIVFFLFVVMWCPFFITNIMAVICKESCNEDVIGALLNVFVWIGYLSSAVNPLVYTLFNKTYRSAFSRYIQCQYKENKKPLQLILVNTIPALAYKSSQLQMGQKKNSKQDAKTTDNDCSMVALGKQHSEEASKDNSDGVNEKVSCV
Chain of D(2) dopamine receptor (Homo sapiens) (P14416 whole entry, looked up): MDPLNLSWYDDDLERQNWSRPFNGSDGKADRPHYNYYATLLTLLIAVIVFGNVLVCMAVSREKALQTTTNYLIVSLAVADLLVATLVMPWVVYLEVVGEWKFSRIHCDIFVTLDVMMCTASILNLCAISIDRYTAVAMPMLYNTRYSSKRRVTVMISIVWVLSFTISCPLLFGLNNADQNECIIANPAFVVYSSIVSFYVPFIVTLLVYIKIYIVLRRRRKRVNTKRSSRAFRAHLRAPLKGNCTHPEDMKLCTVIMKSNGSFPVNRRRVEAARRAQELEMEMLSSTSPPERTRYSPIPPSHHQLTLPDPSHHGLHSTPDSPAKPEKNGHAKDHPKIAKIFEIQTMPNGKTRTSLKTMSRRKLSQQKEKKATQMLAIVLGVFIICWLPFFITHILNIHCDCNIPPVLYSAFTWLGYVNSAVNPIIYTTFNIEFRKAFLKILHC
Chain of Gonadotropin-releasing hormone receptor (Homo sapiens) (P30968 whole entry, looked up): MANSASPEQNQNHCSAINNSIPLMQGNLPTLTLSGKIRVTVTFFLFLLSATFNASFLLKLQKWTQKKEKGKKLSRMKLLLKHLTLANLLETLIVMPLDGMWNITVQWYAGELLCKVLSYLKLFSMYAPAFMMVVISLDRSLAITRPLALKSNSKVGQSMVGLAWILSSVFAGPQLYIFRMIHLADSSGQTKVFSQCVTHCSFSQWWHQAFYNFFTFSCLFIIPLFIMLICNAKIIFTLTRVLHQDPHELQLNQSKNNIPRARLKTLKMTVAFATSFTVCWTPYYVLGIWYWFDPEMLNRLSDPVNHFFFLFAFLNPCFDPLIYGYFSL
Chain of Muscarinic acetylcholine receptor M1 (Homo sapiens) (P11229 whole entry, looked up): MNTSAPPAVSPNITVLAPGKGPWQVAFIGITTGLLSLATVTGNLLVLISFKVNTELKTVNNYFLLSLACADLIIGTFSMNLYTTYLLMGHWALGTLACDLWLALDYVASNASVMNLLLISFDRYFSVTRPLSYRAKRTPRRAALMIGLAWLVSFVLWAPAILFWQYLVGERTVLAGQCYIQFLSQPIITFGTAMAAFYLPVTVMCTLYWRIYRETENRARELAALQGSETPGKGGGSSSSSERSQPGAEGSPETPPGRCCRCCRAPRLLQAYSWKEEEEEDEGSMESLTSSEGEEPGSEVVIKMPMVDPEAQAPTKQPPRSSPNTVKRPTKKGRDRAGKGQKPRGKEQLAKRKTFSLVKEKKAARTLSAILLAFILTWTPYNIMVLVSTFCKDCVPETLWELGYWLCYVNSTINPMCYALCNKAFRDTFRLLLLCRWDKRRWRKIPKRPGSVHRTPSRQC

| SMILES | Potency [1] | Potency [2] | Potency [3] | Potency [4] | Potency [5] | Potency [6] | Potency [7] | Potency [8] | Potency [9] | Potency [10] | Potency [11] | Potency [12] | Potency [13] | Potency [14] | Potency [15] | Potency [16] | Potency [17] | Potency [18] | Potency [19] | Potency [20] |
| --- | --- | --- | --- | --- | --- | --- | --- | --- | --- | --- | --- | --- | --- | --- | --- | --- | --- | --- | --- | --- |
| Cc1ccc(C(C)C)c(O)c1 | inactive | inactive | inactive | inactive | inactive | inactive | inactive | inactive | inactive | inactive | inactive | inactive | inactive | inactive | inactive | inactive | inactive | inactive | inactive |  |
| CC(=O)CC(C)(C)O | inactive | inactive | inactive | inactive | inactive | inactive | inactive | inactive | inactive | inactive | inactive | inactive | inactive | inactive | inactive | inactive | inactive | inactive | inactive | inactive |
| CC(=O)NS(=O)(=O)c1ccc(N)cc1 | inactive | inactive | inactive | inactive | inactive | inactive | inactive | inactive | inactive | inactive | inactive | inactive | inactive | inactive | inactive | inactive | inactive | inactive | inactive | inactive |
| CCC(=O)/C=C/C1C(C)=CCCC1(C)C (stereo unspecified) | inactive | inactive | inactive | inactive | inactive | inactive | inactive | inactive | inactive | inactive | inactive | inactive | inactive | inactive | inactive | inactive | inactive |  |  | inactive |
| c1ccc2c(c1)ccc1cc3c(ccc4ccccc43)cc12 | inactive | 17 µM (active) and 2.15 µM (active) | inactive | inactive | inactive | inactive | inactive | inactive | inactive | inactive | inactive | inactive | inactive | inactive | inactive | inactive | inactive | inactive | inactive | inactive |
| C[N+](C)(C)CCCCCC[N+](C)(C)C | inactive | inactive | inactive | inactive | inactive | inactive | inactive | inactive | inactive | inactive | inactive | inactive | inactive | inactive | inactive | inactive | inactive | inactive | inactive | inactive |
| CC(=O)N[C@@H](CS)C(=O)O | inactive | inactive | inactive | inactive | inactive | inactive | inactive | inactive | inactive | inactive | inactive | inactive |  | inactive | inactive | inactive | inactive | inactive | inactive | inactive |
